Structures can show the parent of a compound that is named as a salt.
The compounds below were run on PBMC-derived induced microglia-like cells (piMGLC) (assay: synaptosome phagocytic index relative to DMSO control (fraction of DMSO); higher = more phagocytosis). Details: concentration: 10 uM (2 uM for compounds listed in Table S2); pretreatment time: 24 h; assay time: 3 h.
Compound `O=S1(=O)N[C@H]2CCCN2c2ccccc21` has a synaptosome phagocytic index of 0.742.
`CCCCNc1ncc2c(-c3ccc(CN4CCN(C)CC4)cc3)cn([C@H]3CC[C@H](O)CC3)c2n1` gave a synaptosome phagocytic index of 0.246.
Compound `CN(C)CCOc1ccc(-c2nc(-c3ccncc3)c(-c3ccc4c(c3)CC/C4=N\O)[nH]2)cc1` has a synaptosome phagocytic index of 0.684.
`C[C@H]1COc2c(N3CCN(C)CC3)c(F)cc3c(=O)c(C(=O)O)cn1c23` [Levofloxacin] showed a synaptosome phagocytic index of 1.16.
In the case of `Cc1ccsc1C(=CCCN1CCC[C@@H](C(=O)O)C1)c1sccc1C` [Tiagabine_(hydrochloride)], the synaptosome phagocytic index is reported as 1.28.
For `CNS(=O)(=O)Cc1ccc2[nH]cc(CCN(C)C)c2c1` [Sumatriptan_(succinate)], the synaptosome phagocytic index was 0.992.
`C[N+](C)(C)CCOP(=O)([O-])OC[C@H](O)CO` [sn-Glycero-3-phosphocholine] showed a synaptosome phagocytic index of 0.483.
`CCOc1nc2cccc(C(=O)O)c2n1Cc1ccc(-c2ccccc2-c2nnn[nH]2)cc1` [Candesartan] showed a synaptosome phagocytic index of 1.1.
Work on `Cc1c(N)c(=O)n(-c2ccccc2)n1C` [Ampyrone] yielded a synaptosome phagocytic index of 0.708.
In the case of `NS(=O)(=O)Cc1noc2ccccc12` [Zonisamide], the synaptosome phagocytic index is reported as 0.742.
`C#Cc1cccc(Nc2ncnc3cc(OCCOC)c(OCCOC)cc23)c1` [Erlotinib] was tested, and the synaptosome phagocytic index was 0.798.
`Nc1ccccc1NC(=O)c1ccc(CNC(=O)OCc2cccnc2)cc1` [Entinostat] was tested, and the synaptosome phagocytic index was 0.753.
`CC(=O)[C@H]1CC[C@H]2[C@@H]3CC=C4C[C@@H](O)CC[C@]4(C)[C@H]3CC[C@]12C` [Pregnenolone] gave a synaptosome phagocytic index of 0.878.
With `CC/C(=C(/CC)c1ccc(O)cc1)c1ccc(O)cc1` [Diethylstilbestrol] the synaptosome phagocytic index was 0.638.
`Cn1nnc2c(C(N)=O)ncn2c1=O` [Temozolomide] showed a synaptosome phagocytic index of 0.824.
Work on `NCC(=O)CCC(=O)O` [5-Aminolevulinic_acid_(hydrochloride)] yielded a synaptosome phagocytic index of 0.444.
Work on `CC[C@@]12C=C(C(=O)O)n3c4c(c5ccccc53)CCN(CCC1)[C@H]42` [Apovincaminic_acid_(hydrochloride_salt)] yielded a synaptosome phagocytic index of 0.745.
Work on `C[C@H](Cn1cnc2c(N)ncnc21)OCP(=O)(O)O` [Tenofovir] yielded a synaptosome phagocytic index of 0.906.
With `CCCCCCCCCC(=O)OCCN1CCN(CCCN2c3ccccc3Sc3ccc(C(F)(F)F)cc32)CC1` [Fluphenazine_decanoate] the synaptosome phagocytic index was 1.03.
Work on `Cc1nc2c([nH]1)-c1ccccc1N(C(=O)c1ccc(NC(=O)c3ccccc3-c3ccccc3)cc1)CC2` [Conivaptan_(hydrochloride)] yielded a synaptosome phagocytic index of 0.827.
With `O=C(Oc1ccccc1C(=O)O)c1ccccc1O` [Salsalate] the synaptosome phagocytic index was 0.409.
For `NC(=O)c1cnccn1` [Pyrazinamide], the synaptosome phagocytic index was 1.21.

Reference: the supplement of paper PMC12339681
